This is an account of results in PubChem BioAssay (NCATS).

Records with an inconclusive call do not appear. Activity calls are given as the source filed them. Calls follow the shape of the dose curve; as a rule, active = well fitted cell-killing curve with a large enough effect; inconclusive = small, poorly fitted or top-dose-only effect, or effect the other way; inactive = no such curve, though single readings can be large or run the other way. Residues, ends and D or L forms follow the SMILES beside them. *: point of attachment. Cbz = O=C(OCc1ccccc1)*

A short description of experiment [1]: Quantitative High-Throughput drug screen in 47 multiple myeloma cell lines against the NCATS MIPE library collection: XG1_PLB cell viability assay (AID 1919866). Also: nearly all actives have a fitted effect of over 35% in size. The note with it: CellTiter-Glo ATP, 48 h; series mostly up to 45.8 µM. The gist of the method: (§1)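 Inhibition of viability over 48 h was scored by ATP content (CellTiter-Glo) in 500-cell wells. Zero and full viability were defined by media-only and DMSO-only wells.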

The nature of experiment [2]: Quantitative High-Throughput drug screen in 47 multiple myeloma cell lines against the NCATS MIPE library collection: VP6_DJ cell viability assay (AID 1919867). Also: nearly all actives have a fitted effect of over 40% in size. The conditions noted are these: ATP luminescence, 48 h; series mostly up to 45.8 µM. In outline:
as §1

Experiment [3] can be described thus: Quantitative High-Throughput drug screen in 47 multiple myeloma cell lines against the NCATS MIPE library collection: UTMC2_PLB cell viability assay (AID 1919868). Also: nearly all actives have a fitted effect of over 55% in size. The note with it: CellTiter-Glo ATP luminescence, 48 h; viability (% of DMSO control): at 45.8 µM (top of the series). In outline: as §1
Experiment [4] can be described thus: Quantitative High-Throughput drug screen in 47 multiple myeloma cell lines against the NCATS MIPE library collection: PE2_PLB cell viability assay (AID 1919869). Also: nearly all actives have a fitted effect of over 35% in size. The note with it: PE2_PLB myeloma cells viability, ATP luminescence, 48 h; series mostly up to 45.8 µM. In outline: as §1
Experiment [5] is described as follows: Quantitative High-Throughput drug screen in 47 multiple myeloma cell lines against the NCATS MIPE library collection: PCM6_Riken cell viability assay (AID 1919870). Also: nearly all actives have a fitted effect of over 30% in size. The note with it: CellTiter-Glo ATP, 48 h; series mostly up to 45.8 µM. The gist of the method:
as §1

Experiment [6] is described as follows: Quantitative High-Throughput drug screen in 47 multiple myeloma cell lines against the NCATS MIPE library collection: RPMI8226_ATCC cell viability assay (AID 1919871). Also: nearly all actives have a fitted effect of over 30% in size. The note with it: RPMI8226 myeloma viability, CellTiter-Glo ATP luminescence, 48 h; series mostly up to 45.8 µM. In outline: as §1
Experiment [7] can be described thus: Quantitative High-Throughput drug screen in 47 multiple myeloma cell lines against the NCATS MIPE library collection: OPM2_DSMZ cell viability assay (AID 1919872). Also: nearly all actives have a fitted effect of over 30% in size. The conditions noted are these: OPM2 myeloma viability, CellTiter-Glo ATP luminescence, 48 h; series mostly up to 45.8 µM. The gist of the method:
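We plated 500 myeloma cells per well, pinned in MIPE 4.0 compounds, and incubated for 48 hours at 37C. ATP was then quantified with CellTiter-Glo, with DMSO and media-only wells defining 100% and 0%.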

A short description of experiment [8]: Quantitative High-Throughput drug screen in 47 multiple myeloma cell lines against the NCATS MIPE library collection: KMS11_JCRBsus cell viability assay (AID 1919873). Also: nearly all actives have a fitted effect of over 50% in size. The conditions noted are these: KMS11 myeloma viability, CellTiter-Glo ATP luminescence, 48 h; series mostly up to 45.8 µM. In outline: as §1
Experiment [9] can be described thus: Quantitative High-Throughput drug screen in 47 multiple myeloma cell lines against the NCATS MIPE library collection: KMS28BM_JCRB cell viability assay (AID 1919874). Also: nearly all actives have a fitted effect of over 35% in size. The conditions noted are these: CellTiter-Glo ATP, 48 h; series mostly up to 45.8 µM. The gist of the method:
as §1
Potency is read from the fitted curve at half-maximal effect.

As to `C=Cc1c(C)c2cc3nc(cc4[nH]c(cc5nc(cc1[nH]2)C(C)=C5CCC(=O)O)c(CCC(=O)OC)c4C)[C@@]1(C)C3=CC=C(C(=O)OC)[C@H]1C(=O)OC`, the Potency is 93.5 nM (active) in experiment [1]; 118 nM (active) in [2]; 105 nM (active) in experiment [3]; 209 nM (active) in experiment [4]; 83.3 nM (active) in experiment [5]; 935 nM (active) in [6]. Besides, the Potency in experiment [7] was 1050 nM (active); in [8], 9350 nM (active).

Take `CC(C)C[C@@H](C=O)NC(=O)[C@H](CC(C)C)NC(=O)[C@H](CC(C)C)NC(=O)OCc1ccccc1` (Cbz-Leu-Leu-Leu-aldehyde): the Potency in [1] was 148 nM (active); in experiment [2] it was 132 nM (active); in [3] it was 1180 nM (active); in experiment [4] it was 209 nM (active); in experiment [5], 332 nM (active); in [6] it was 833 nM (active). For the same molecule, the results for the Potency in [7], in [8] and in experiment [9] were 662 nM (active), 264 nM (active) and 235 nM (active), respectively.

As to `CC(C)C[C@H](NC(=O)CNC(=O)c1cc(Cl)ccc1Cl)B1OC(=O)CC(CC(=O)O)(C(=O)O)O1` (stereo partly specified), the Potency in [1] was 41.8 nM (active); in [2], 29.6 nM (active); in [3], 526 nM (active); in experiment [4] it was 29.6 nM (active); in experiment [5], 46.9 nM (active); in [6], 118 nM (active). In addition, the Potency in [7] was 132 nM (active); in experiment [8], 41.8 nM (active); in [9], 52.6 nM (active).

For the molecule `C=CC(=O)Nc1ccc2ncnc(Nc3ccc(OCc4cccc(F)c4)c(Cl)c3)c2c1`, the Potency in experiment [1] was 66.2 nM (active); in experiment [2], 264 nM (active); in [3] it was 743 nM (active); in experiment [4], 590 nM (active); in experiment [5], 1660 nM (active); in experiment [6], 9350 nM (active). In addition, the Potency was 1050 nM (active) in experiment [7], 187 nM (active) in experiment [8] and 132 nM (active) in experiment [9].

As to `C[C@H]1O[C@H](O[C@H]2[C@H](O)[C@@H](O)[C@@H](O[C@H]3[C@H](O)[C@@H](O)C(O)O[C@H]3CO)O[C@H]2CO)[C@H](O)[C@@H](O)[C@H]1N[C@H]1C=C(CO)[C@@H](O)[C@H](O)[C@@H]1O` (stereo partly specified), the Potency result in experiment [1], in experiment [2], in experiment [3], in [4], in experiment [5] and in [6] was “inactive” throughout. For the same molecule, the Potency entry in experiment [7] and in experiment [8] was “inactive” each time.

Consider `C[C@@]12C(=O)OC(=O)[C@@]1(C)C1CCC2O1`, for which the Potency in experiment [1] is 2640 nM (active); in experiment [2], 2350 nM (active); in experiment [3], 46.9 nM (active); in experiment [4], 2640 nM (active); in experiment [5] it was 2350 nM (active); in experiment [6], 2960 nM (active). The Potency is 662 nM (active) in experiment [7], 743 nM (active) in experiment [8] and 1050 nM (active) in experiment [9].

Consider `COc1cc2c(Nc3ccc(Cl)c(Cl)c3F)ncnc2cc1OCC1C[C@@H]2CN(C)C[C@H]2C1`, for which the Potency in experiment [1] is 2350 nM (active); in experiment [2], 2640 nM (active); in experiment [3], 2350 nM (active); in [4], 1870 nM (active); in experiment [5], 1320 nM (active); in [6] it was 8330 nM (active). Besides, the Potency was 20900 nM (active) in experiment [7], 5900 nM (active) in [8] and 8330 nM (active) in experiment [9].

As to `Cn1cc(CNCC2CCN(c3ncc(C(=O)NO)cn3)CC2)c2ccccc21`, the Potency in experiment [1] is 52.6 nM (active); in [2], 13.2 nM (active); in experiment [3], 18.7 nM (active); in experiment [4], 118 nM (active); in experiment [5], 37.2 nM (active); in [6], 66.2 nM (active). The Potency in [7] was 41.8 nM (active); in [8], 26.4 nM (active); in [9] it was 18.7 nM (active).

`O=C1NCCc2[nH]c(-c3ccncc3)cc21`: the Potency in experiment [1] is 2090 nM (active); in experiment [2], 3720 nM (active); in [3] it was 3720 nM (active); in [4], 1870 nM (active); in experiment [5], 1660 nM (active); in experiment [6], 16600 nM (active). The results for the Potency in experiment [7] and in experiment [8] were 14800 nM (active) and 5260 nM (active), respectively.

With `CN(C)CC(=O)N1CCC(c2ccc(NC(=O)c3ncc(C#N)[nH]3)c(C3=CCCCC3)c2)CC1`, the Potency in [1] was 16600 nM (active); in experiment [2], 23500 nM (active); in experiment [3], 18700 nM (active); in experiment [4] it was 20900 nM (active); in experiment [5], 14800 nM (active); in experiment [8] it was 18700 nM (active). Also, the Potency in [9] is 26400 nM (active). In addition, the Potency entry in experiment [6] and in experiment [7] was “inactive” throughout.

In the case of `CC[C@H]1OC(=O)[C@H](C)[C@@H](O[C@H]2C[C@@](C)(OC)[C@@H](O)[C@H](C)O2)[C@H](C)[C@@H](O[C@@H]2O[C@H](C)C[C@H](N(C)C)[C@@H]2O)[C@](C)(OC)C[C@@H](C)C(=O)[C@H](C)[C@@H](O)[C@]1(C)O`, the Potency entry in experiment [1], in [2], in experiment [3], in experiment [4], in [5] and in experiment [6] was “inactive” each time. In addition, the Potency entry in experiment [7] is “inactive”.

`c1cc(N[C@@H]2CCNC2)nc(-c2cnc3ccc(-c4cn[nH]c4)cn23)c1`: the Potency in [1] was 5260 nM (active); in experiment [2], 14800 nM (active); in [3] it was 4690 nM (active); in [4], 2350 nM (active); in experiment [5], 5900 nM (active). Further, the Potency result in experiment [6] was “inactive”.

With `C[C@H](NCc1ccc(OCc2cccc(F)c2)cc1)C(N)=O`, the Potency in experiment [1] was 3720 nM (active); in [2] it was 2350 nM (active); in [3], 1180 nM (active); in experiment [4] it was 2090 nM (active); in experiment [5], 2090 nM (active); in [6] it was 16600 nM (active). The Potency in experiment [7] was 11800 nM (active); in experiment [8], 7430 nM (active); in [9], 5900 nM (active).

For the molecule `C=C1C(=O)O[C@H]2[C@@H]1CCC(C)=CCC[C@@]1(C)O[C@@H]21`, the Potency in experiment [1] is 2640 nM (active); in [2], 4180 nM (active); in [3], 4690 nM (active); in experiment [4] it was 3320 nM (active); in experiment [5], 3320 nM (active); in [6], 5260 nM (active). The Potency was 5900 nM (active) in [7] and 3320 nM (active) in experiment [8].

Consider `CC(=O)[C@]1(O)Cc2c(O)c3c(c(O)c2[C@@H](O[C@H]2C[C@H](N)[C@@H](O)[C@H](C)O2)C1)C(=O)c1ccccc1C3=O`, for which the Potency in experiment [1] is 166 nM (active); in experiment [2] it was 418 nM (active); in experiment [3] it was 37.2 nM (active); in experiment [4], 132 nM (active); in [5] it was 187 nM (active); in [6], 418 nM (active). Further, the Potency in experiment [7] was 662 nM (active); in experiment [8], 264 nM (active); in experiment [9] it was 148 nM (active).
